# Results from article PMC7862700, “An all-to-all approach to the identification of sequence-specific readers for epigenetic DNA modifications on cytosine”.
# Assays:
# Experiment in all cases: DAPPL (digital affinity profiling via proximity ligation, sequencing); 10 mM Tris-HCl pH 7.5, 50 mM NaCl, 1 mM DTT, 4% glycerol, room temperature, 30 min; GST-TFs on glutathione beads, 16-mer random dsDNA library, 0.1% formaldehyde crosslink after washing; high values mean tight binding
# [1] = biological target: T1, FLI1 (Homo sapiens, UniProt Q01543 1-452); details: protein: recombinant; tags: N-terminal GST; dsDNA, one strand shown
# T1 sequence: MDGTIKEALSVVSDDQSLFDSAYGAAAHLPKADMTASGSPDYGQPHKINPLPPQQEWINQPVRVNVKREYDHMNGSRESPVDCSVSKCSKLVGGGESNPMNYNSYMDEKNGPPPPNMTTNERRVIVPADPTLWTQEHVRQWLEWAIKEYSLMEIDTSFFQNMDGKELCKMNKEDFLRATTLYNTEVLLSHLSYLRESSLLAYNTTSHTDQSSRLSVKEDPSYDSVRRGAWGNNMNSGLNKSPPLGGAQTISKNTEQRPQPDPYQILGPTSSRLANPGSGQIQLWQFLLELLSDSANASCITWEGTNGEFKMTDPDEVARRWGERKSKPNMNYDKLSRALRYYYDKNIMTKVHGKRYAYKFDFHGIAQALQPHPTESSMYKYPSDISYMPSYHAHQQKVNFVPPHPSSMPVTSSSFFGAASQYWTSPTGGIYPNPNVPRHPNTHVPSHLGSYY
# Outline: (§1)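 GST fusions of human transcription factors were expressed in yeast and captured with glutathione beads. Once given DNA barcodes and pooled alongside a tag-only sample, they were incubated for 30 min at room temperature with 200 nmole of a random double-stranded 16-mer DNA library in Tris/NaCl/DTT/glycerol buffer, then washed, crosslinked (0.1% formaldehyde), proximity-ligated, PCR-amplified and sequenced on an Illumina NextSeq500. The binding signal of each hexamer is its read frequency for a factor divided by its frequency for the tag-only sample.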
# [2] = biological target: T2, ELK1 (Homo sapiens, UniProt P19419 1-428); details: protein: recombinant; tags: N-terminal GST; dsDNA, one strand shown
# T2 sequence: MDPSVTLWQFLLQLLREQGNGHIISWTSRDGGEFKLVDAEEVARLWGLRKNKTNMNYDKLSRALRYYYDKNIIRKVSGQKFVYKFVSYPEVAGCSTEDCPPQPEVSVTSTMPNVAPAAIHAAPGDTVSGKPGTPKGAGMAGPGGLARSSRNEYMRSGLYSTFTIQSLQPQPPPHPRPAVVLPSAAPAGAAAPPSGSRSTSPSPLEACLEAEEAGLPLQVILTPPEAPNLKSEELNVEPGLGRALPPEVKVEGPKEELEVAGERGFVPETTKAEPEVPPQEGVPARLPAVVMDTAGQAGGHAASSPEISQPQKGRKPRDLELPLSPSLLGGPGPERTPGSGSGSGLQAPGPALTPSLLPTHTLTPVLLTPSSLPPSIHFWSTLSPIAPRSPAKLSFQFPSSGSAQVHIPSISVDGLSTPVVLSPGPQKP
# Outline: as §1
# [3] = biological target: T3, GABPA (Homo sapiens, UniProt Q06546 1-454); details: protein: recombinant; tags: N-terminal GST; dsDNA, one strand shown
# T3 sequence: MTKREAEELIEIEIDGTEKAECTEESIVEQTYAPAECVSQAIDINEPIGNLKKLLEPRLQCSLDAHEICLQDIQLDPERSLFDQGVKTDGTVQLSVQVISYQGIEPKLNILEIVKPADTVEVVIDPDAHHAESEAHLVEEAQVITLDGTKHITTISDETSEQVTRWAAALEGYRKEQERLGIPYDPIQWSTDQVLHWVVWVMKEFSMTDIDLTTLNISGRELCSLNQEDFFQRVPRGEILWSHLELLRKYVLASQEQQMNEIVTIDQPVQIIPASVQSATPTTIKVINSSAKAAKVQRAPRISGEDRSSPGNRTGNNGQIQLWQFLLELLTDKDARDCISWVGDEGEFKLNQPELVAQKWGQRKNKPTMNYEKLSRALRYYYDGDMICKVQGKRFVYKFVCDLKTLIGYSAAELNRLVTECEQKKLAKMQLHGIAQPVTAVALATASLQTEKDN
# Outline: as §1
# [4] = biological target: T4, ERG (Homo sapiens, UniProt P11308 1-479); details: protein: recombinant; tags: N-terminal GST; dsDNA, one strand shown
# T4 sequence: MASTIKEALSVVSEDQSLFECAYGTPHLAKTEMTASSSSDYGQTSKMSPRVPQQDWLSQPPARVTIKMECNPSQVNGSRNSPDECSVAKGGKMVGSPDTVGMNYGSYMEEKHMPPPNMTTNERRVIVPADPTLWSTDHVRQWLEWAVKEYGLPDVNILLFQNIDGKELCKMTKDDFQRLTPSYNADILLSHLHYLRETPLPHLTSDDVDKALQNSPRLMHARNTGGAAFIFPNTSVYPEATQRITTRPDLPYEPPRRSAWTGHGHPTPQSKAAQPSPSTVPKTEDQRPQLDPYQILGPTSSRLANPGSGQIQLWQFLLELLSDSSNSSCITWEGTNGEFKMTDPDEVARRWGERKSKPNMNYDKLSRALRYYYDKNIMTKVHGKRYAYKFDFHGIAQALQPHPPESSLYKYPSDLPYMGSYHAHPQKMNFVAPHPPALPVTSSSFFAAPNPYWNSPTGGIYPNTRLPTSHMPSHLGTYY
# Outline: as §1
# [5] = biological target: ELF1 (Homo sapiens, UniProt P32519 1-619); details: protein: recombinant; tags: N-terminal GST; dsDNA, one strand shown
# Chain of ELF1 (P32519 whole entry): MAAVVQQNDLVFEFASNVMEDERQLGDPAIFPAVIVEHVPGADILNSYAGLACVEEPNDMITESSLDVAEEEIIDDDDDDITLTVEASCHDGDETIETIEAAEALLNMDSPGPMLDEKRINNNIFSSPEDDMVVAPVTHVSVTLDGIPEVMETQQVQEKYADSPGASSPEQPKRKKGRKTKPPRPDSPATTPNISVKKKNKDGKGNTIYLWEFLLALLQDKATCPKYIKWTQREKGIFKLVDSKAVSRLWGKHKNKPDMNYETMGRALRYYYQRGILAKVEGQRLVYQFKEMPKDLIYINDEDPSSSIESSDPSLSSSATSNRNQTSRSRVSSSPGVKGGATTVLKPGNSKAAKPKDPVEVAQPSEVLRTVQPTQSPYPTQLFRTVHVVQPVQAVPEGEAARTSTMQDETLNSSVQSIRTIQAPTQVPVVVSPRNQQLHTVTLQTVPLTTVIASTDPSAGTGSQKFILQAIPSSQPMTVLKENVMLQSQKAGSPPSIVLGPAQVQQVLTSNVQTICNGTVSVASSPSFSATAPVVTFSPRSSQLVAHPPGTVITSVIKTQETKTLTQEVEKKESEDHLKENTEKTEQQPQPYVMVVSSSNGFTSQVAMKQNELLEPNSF
# Outline: as §1
# [6] = biological target: T5, EHF (Homo sapiens, UniProt Q9NZC4 1-300); details: protein: recombinant; tags: N-terminal GST; dsDNA, one strand shown
# T5 sequence: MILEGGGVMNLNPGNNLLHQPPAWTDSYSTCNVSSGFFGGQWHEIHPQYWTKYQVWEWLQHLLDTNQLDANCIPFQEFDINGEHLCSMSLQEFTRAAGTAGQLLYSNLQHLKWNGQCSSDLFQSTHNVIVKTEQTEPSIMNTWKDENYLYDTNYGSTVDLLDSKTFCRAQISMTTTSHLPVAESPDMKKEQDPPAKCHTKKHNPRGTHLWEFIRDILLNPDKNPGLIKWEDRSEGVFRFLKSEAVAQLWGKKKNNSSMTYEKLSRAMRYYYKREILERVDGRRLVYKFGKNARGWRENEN
# Outline: as §1
# [7] = biological target: SPI1 (Homo sapiens, UniProt P17947 1-270); details: protein: recombinant; tags: N-terminal GST; dsDNA, one strand shown
# Outline: as §1
# [8] = biological target: SPIB (Homo sapiens, UniProt Q01892 1-262); details: protein: recombinant; tags: N-terminal GST; dsDNA, one strand shown
# Chain of SPIB (Q01892 whole entry): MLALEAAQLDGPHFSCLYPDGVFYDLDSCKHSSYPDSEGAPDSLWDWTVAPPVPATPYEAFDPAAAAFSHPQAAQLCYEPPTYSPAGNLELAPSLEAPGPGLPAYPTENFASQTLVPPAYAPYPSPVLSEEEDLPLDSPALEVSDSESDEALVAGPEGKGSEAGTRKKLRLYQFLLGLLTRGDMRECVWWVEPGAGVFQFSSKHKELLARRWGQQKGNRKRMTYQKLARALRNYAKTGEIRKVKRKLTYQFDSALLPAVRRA
# Outline: as §1
# [9] = biological target: T6, ELK3 (Homo sapiens, UniProt P41970 1-407); details: protein: recombinant; tags: N-terminal GST; dsDNA, one strand shown
# T6 sequence: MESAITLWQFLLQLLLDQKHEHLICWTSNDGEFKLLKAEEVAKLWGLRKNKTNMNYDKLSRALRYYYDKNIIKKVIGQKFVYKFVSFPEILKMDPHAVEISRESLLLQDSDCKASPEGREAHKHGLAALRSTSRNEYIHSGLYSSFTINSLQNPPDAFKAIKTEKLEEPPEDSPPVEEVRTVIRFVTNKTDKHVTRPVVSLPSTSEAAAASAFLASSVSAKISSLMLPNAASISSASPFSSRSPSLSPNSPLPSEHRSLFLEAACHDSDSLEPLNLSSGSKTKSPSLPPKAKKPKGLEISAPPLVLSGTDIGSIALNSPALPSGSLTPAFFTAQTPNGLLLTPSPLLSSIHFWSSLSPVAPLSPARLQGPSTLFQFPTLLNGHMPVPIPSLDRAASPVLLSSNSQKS
# Outline: as §1
# [10] = biological target: T7, FEV (Homo sapiens, UniProt Q99581 1-238); details: protein: recombinant; tags: N-terminal GST; dsDNA, one strand shown
# T7 sequence: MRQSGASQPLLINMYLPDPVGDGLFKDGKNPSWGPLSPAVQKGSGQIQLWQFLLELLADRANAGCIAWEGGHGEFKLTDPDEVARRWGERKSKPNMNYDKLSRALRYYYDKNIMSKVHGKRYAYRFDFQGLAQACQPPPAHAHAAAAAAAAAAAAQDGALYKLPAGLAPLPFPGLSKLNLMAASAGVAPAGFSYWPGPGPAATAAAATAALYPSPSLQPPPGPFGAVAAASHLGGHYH
# Outline: as §1
# [11] = biological target: ETV5 (Homo sapiens, UniProt P41161 1-510); details: protein: recombinant; tags: N-terminal GST; dsDNA, one strand shown
# Chain of ETV5 (P41161 whole entry): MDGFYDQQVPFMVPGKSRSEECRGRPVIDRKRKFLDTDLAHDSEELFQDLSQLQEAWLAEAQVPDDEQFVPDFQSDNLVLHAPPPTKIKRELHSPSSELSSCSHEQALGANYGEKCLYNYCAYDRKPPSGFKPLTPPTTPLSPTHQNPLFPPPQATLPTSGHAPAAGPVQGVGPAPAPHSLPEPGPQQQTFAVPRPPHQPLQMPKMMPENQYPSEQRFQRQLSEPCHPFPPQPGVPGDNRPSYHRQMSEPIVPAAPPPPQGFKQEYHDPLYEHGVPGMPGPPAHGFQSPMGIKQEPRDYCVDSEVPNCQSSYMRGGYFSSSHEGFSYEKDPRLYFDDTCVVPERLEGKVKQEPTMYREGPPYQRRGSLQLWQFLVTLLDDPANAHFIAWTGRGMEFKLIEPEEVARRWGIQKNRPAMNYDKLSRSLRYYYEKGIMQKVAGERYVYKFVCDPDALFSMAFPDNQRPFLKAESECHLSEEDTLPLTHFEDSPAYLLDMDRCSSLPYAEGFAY
# Outline: as §1
# [12] = biological target: HSF1 (Homo sapiens, UniProt Q00613 1-529); details: protein: recombinant; tags: N-terminal GST; chain copies: 3; dsDNA, one strand shown
# Chain of HSF1 (Q00613 whole entry): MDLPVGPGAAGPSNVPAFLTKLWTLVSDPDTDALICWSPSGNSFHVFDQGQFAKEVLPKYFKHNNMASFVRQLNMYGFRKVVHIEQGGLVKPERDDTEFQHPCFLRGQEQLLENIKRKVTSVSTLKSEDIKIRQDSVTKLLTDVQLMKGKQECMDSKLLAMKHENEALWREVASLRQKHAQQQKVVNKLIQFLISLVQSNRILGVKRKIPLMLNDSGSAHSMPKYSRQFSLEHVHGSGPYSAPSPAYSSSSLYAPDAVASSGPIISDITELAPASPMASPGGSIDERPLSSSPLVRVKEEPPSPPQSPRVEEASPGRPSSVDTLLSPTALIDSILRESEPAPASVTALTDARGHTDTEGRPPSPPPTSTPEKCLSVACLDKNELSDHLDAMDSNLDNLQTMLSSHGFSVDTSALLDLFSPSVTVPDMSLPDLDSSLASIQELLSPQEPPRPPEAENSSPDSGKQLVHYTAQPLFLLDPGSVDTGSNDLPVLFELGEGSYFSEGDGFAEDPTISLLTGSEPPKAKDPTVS
# Outline: as §1
# [13] = biological target: T8, SPIC (Homo sapiens, UniProt Q8N5J4 1-248); details: protein: recombinant; tags: N-terminal GST; dsDNA, one strand shown
# T8 sequence: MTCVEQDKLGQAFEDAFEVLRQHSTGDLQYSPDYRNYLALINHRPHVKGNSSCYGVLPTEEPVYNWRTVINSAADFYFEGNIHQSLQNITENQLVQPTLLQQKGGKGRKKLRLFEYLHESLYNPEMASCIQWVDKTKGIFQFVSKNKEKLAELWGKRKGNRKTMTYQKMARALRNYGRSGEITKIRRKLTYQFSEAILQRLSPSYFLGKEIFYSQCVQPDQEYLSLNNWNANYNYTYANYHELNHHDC
# Outline: as §1
# [14] = biological target: ELF4 (Homo sapiens, UniProt Q99607 1-663); details: protein: recombinant; tags: N-terminal GST; dsDNA, one strand shown
# Chain of ELF4 (Q99607 whole entry): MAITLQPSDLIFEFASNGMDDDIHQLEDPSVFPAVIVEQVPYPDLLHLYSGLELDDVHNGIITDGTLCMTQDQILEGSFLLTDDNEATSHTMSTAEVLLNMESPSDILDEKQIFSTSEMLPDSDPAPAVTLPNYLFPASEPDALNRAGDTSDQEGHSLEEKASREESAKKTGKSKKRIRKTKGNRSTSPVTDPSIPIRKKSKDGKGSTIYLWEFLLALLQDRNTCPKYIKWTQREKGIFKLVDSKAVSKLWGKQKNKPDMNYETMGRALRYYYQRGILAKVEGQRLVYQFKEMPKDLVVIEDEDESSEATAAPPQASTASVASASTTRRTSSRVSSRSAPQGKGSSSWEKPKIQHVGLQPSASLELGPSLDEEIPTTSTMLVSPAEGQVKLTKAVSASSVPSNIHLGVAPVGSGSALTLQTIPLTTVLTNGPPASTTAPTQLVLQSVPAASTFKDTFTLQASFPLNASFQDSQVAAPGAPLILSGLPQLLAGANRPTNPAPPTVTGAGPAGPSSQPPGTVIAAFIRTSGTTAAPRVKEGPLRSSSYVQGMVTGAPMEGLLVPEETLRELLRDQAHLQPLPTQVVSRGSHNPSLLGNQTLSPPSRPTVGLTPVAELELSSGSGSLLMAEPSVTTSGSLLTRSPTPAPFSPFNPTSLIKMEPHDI
# Outline: as §1
# [15] = biological target: T9, ELK4 (Homo sapiens, UniProt P28324-2 1-405); details: protein: recombinant; tags: N-terminal GST; dsDNA, one strand shown
# T9 sequence: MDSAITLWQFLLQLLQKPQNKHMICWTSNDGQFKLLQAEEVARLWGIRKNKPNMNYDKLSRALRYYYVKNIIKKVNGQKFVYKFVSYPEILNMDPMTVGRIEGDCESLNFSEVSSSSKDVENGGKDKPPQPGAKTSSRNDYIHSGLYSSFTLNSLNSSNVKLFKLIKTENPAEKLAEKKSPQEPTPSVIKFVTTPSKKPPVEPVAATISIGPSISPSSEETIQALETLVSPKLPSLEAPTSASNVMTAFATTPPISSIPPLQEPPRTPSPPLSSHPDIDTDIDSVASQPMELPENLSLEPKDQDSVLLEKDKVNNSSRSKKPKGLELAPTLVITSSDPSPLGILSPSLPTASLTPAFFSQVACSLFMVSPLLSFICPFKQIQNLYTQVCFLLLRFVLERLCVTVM
# Outline: as §1
# [16] = biological target: T10, ETV2 (Homo sapiens, UniProt O00321 1-342); details: protein: recombinant; tags: N-terminal GST; dsDNA, one strand shown
# T10 sequence: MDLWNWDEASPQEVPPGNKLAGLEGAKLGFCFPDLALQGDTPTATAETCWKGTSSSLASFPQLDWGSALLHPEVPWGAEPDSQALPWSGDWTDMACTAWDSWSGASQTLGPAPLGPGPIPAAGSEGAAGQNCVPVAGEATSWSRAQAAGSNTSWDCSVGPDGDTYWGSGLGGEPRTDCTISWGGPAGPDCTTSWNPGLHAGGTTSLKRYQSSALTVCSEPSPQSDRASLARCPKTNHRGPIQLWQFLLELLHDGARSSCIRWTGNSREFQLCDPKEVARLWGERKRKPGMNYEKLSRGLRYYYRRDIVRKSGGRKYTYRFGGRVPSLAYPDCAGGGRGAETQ
# Outline: as §1
# [17] = biological target: T11, ELF3 (Homo sapiens, UniProt P78545 1-371); details: protein: recombinant; tags: N-terminal GST; dsDNA, one strand shown
# T11 sequence: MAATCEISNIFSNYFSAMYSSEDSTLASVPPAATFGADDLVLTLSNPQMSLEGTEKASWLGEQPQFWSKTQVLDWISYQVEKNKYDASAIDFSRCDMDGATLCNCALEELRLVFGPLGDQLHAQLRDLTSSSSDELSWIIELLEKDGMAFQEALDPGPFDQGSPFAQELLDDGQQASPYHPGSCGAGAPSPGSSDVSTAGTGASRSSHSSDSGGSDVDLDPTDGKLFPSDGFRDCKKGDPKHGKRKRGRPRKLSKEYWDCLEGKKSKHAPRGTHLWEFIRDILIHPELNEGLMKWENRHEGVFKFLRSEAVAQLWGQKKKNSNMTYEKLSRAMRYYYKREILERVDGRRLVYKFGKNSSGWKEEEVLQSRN
# Outline: as §1
# [18] = biological target: ETV1 (Homo sapiens, UniProt P50549 1-477); details: protein: recombinant; tags: N-terminal GST; dsDNA, one strand shown
# Chain of ETV1 (P50549 whole entry): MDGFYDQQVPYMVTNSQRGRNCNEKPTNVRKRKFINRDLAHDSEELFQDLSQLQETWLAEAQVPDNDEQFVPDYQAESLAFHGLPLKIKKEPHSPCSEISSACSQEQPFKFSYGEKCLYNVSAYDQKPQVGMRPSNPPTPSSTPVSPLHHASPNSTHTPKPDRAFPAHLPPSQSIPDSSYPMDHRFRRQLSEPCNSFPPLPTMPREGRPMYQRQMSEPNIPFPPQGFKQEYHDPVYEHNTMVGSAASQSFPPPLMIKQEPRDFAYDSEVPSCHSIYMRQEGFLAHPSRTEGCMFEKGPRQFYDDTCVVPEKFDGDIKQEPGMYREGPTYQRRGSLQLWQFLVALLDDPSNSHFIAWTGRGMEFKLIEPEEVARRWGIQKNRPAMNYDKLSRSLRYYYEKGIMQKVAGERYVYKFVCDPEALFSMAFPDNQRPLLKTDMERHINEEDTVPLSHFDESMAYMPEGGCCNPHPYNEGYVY
# Outline: as §1
sequence,measurement,setting,value
TGGTTC,binding signal,[1],"1.45 fold enrichment (6-mer frequency, TF over GST control)"
same,binding signal,[2],"1.33 fold enrichment (6-mer frequency, TF over GST control)"
same,binding signal,[3],"1.35 fold enrichment (6-mer frequency, TF over GST control)"
same,binding signal,[4],"1.29 fold enrichment (6-mer frequency, TF over GST control)"
same,binding signal,[5],"1.28 fold enrichment (6-mer frequency, TF over GST control)"
same,binding signal,[6],"1.31 fold enrichment (6-mer frequency, TF over GST control)"
same,binding signal,[7],"1.32 fold enrichment (6-mer frequency, TF over GST control)"
same,binding signal,[8],"1.37 fold enrichment (6-mer frequency, TF over GST control)"
same,binding signal,[9],"1.32 fold enrichment (6-mer frequency, TF over GST control)"
same,binding signal,[10],"1.35 fold enrichment (6-mer frequency, TF over GST control)"
same,binding signal,[11],"1.44 fold enrichment (6-mer frequency, TF over GST control)"
same,binding signal,[12],"1.27 fold enrichment (6-mer frequency, TF over GST control)"
same,binding signal,[13],"1.51 fold enrichment (6-mer frequency, TF over GST control)"
same,binding signal,[14],"1.33 fold enrichment (6-mer frequency, TF over GST control)"
same,binding signal,[15],"1.36 fold enrichment (6-mer frequency, TF over GST control)"
same,binding signal,[16],"1.33 fold enrichment (6-mer frequency, TF over GST control)"
same,binding signal,[17],"1.57 fold enrichment (6-mer frequency, TF over GST control)"
same,binding signal,[18],"1.38 fold enrichment (6-mer frequency, TF over GST control)"
